Screening data from PubChem.
Rows were chosen to be rich in hits. Some 1.8% of all compounds tested hit in one or more screens of this group.
PKD1 kinase inh: inhibitors of human PKD1 kinase. Q15139. PKD1 kinase fluorescence polarization assay. inhibition, % (no concentration beside the values). hit rate 0.056% among 200,000. AID 797
GRK2 aptamer HTS: human GRK2 inhibition via aptamer displacement. P25098. bead flow cytometry, FAM-aptamer displacement from GRK2. inhibition of aptamer binding, % at 10 µM. hit rate 0.59% among 330,000. AID 488847;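 active means inhibition of aptamer binding above 40%, roughly 3 SD of noise, on plates passing a quality check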;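 further: median bead fluorescence of bound FAM aptamer so fluorescent compounds give negative values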
HDAC3 inh: inhibitors of human histone deacetylase 3; inhibition, % at 8.3 µM; O15379; AID 2718; hit rate 0.15% among 320,000; recombinant HDAC3, fluorogenic peptide/trypsin coupled, fluorescence; in the data active means inhibition above about 26%, passing the limit was not always enough; inconclusive means no clear call, values can overlap the other calls
LANA-H2A inh: blocks KSHV LANA binding to histone H2A/H2B. Q9QR71. hit rate 0.6% among 320,000. inhibition, % (test concentration not listed). cell-free LANA-H2A/H2B peptide, fluorescence polarization; in the data active means inhibition mostly above about 10%, no sharp cut-off; inactive means mostly below about 6.7%
Pemphigus Ab inh: inhibitors of pemphigus antibody binding to human desmoglein-3; DSG3-coupled beads, scFv-anti-DSG3-GFP binding, flow cytometry; active compounds read low; hit rate 0.48% among 310,000; AID 588358; P32926; binding (percent of control), % at 10 µM;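 active means binding more than 3 SD below its plate's average and above zero; inconclusive means below that plate limit but binding exactly zero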;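 further: hits lower antibody fragment binding to DSG3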
VLA-4 inh: inhibition in a human VLA-4 binding assay. hit rate 0.2% among 330,000. inhibition, % (about 7 µM as worked out from the volumes in the protocol). VLA-4 expressing cells, ligand binding flow cytometry. P13612
Target sequence (P13612 whole entry, looked up): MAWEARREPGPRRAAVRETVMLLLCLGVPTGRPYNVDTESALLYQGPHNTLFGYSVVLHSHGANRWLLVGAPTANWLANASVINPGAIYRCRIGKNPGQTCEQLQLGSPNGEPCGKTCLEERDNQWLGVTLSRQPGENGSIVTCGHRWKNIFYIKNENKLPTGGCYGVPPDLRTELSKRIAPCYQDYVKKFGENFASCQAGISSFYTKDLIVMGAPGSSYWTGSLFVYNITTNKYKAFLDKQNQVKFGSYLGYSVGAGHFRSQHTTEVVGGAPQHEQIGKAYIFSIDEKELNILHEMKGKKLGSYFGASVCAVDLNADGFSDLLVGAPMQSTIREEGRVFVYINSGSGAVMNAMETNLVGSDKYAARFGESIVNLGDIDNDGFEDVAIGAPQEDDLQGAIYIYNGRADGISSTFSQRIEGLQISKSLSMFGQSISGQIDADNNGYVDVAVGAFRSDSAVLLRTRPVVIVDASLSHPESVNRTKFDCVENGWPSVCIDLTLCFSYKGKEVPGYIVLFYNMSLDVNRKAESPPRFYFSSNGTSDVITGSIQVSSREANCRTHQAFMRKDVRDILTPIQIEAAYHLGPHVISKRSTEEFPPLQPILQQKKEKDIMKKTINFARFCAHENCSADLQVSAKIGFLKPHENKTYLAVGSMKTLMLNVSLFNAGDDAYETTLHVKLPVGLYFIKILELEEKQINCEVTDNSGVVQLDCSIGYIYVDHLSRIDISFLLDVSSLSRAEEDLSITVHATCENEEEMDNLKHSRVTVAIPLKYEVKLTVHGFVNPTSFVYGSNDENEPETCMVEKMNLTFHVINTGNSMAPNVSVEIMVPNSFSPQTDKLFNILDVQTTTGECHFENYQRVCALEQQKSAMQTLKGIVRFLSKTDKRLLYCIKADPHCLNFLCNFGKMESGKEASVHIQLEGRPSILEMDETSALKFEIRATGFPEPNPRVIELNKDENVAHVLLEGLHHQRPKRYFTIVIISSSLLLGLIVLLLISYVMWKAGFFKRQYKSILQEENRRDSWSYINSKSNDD
* marks the source's active call; other numbers are inactive results; ? = inconclusive; . = not tested or not shown; + = active, no number. Unless noted, no stated cut-off is given here; in the data, active means inhibition above about 50%; inactive means the rest.

SMILES | PKD1 kinase inh | GRK2 aptamer HTS | HDAC3 inh | LANA-H2A inh | Pemphigus Ab inh | VLA-4 inh
CCCCc1c(O)nc(SCC(=O)O)[nH]c1=O | 0.1 | 1.0 | 2.5 | -0.7 | 99.1 | 8.0
COc1ccc(S(=O)(=O)N2CCOCC2)cc1C(=O)Nc1ccc(N2CCCCCC2)cc1 | . | . | . | . | 95.3 | .
Cc1ccc2c(c1)c1c(n2CC(O)Cn2c(C)nc3ccccc32)C(=O)CCC1 (centres undefined) | 1.3 | 5.0 | -1.0 | -2.3 | 96.8 | 8.6
CC(C)c1ccc(N(CC(=O)NCc2ccco2)C(=O)CCC(=O)Nc2nccs2)cc1 | . | 0.0 | 0.5 | -0.1 | -38.6* | 3.8
CC1CC(C)CN(S(=O)(=O)N2CCCC(C(=O)NCCc3ccccc3)C2)C1 (centres undefined) | . | 0.0 | -1.7 | -1.4 | 97.5 | 20.9
O=C(N/N=C/c1ccc(O)c(Br)c1)c1cc2c(ccc3ccccc32)o1 | . | 3.0 | -4.2 | -0.2 | 77.5* | -1.4
Cc1cnc(NS(=O)(=O)c2ccccc2)c(C)n1 | . | 0.0 | 1.1 | -3.7 | 66.3* | 4.3
CC(=O)C[C@@H](O)CC(=O)[C@@H]1OC(=O)[C@@H](C)C/C=C\Cc2ccccc21 | . | 0.0 | -3.2 | -6.4 | 93.4 | 36.8
O=C(COc1ccccc1)Nc1nccs1 | -8.3 | 1.0 | -3.7 | 28.2* | 99.1 | -14.1
Cc1nc(-c2nc(-c3c(C(=O)NNC(=O)c4ccc(Cl)cc4)noc3C)cs2)cs1 | . | 4.0 | 1.7 | 0.9 | 111.7 | 1.0
O=C(N/N=C/c1cccc(F)c1)c1cc(-c2ccco2)nc2ccccc12 | -7.7 | 43.0* | -10.6 | 6.6 | 58.9 | 1.6
O=C(/C=C/c1ccc(Br)o1)Nc1nccs1 | -2.1 | 12.0 | -4.3 | 19.1* | 96.9 | 2.4
O=C(C(=O)c1ccc(O)cc1)c1ccccc1 | . | 0.0 | -7.9 | 4.3 | 96.4 | 58.1*
Cc1ccc(C(C)C)c(OCC(=O)Nc2ccc(N3CCN(S(C)(=O)=O)CC3)cc2)c1 | -1.9 | 0.0 | -5.5 | 50.0* | 52.5* | 3.5
O=C(c1cccc2ccccc12)N1CCCCC1 | . | 2.0 | -0.4 | 11.2* | 107.5 | 7.7
O=S(=O)(c1ccc2[nH]c3c(c2c1)CCCC3)N1CCCCC1 | . | 6.0 | 0.1 | 18.0* | 118.4 | -2.9
CC(Oc1ccc2ccc(=O)oc2c1)C(=O)NC1CCN(Cc2ccccc2)CC1 (centres undefined) | . | 0.0 | -0.8 | -2.3 | 98.3 | 1.2
Cc1cc2nc(SCC(=O)Nc3ccccc3C(=O)O)[nH]c2cc1C | -0.5 | 0.0 | -2.8 | -1.7 | 104.5 | 0.0
COC(=O)c1sccc1NC(=O)Nc1ccccc1F | -1.6 | 0.0 | 9.1 | 12.2* | 93.9 | -1.5
COCCn1c(=O)[nH]c2cc(C(=O)N3CCN(Cc4ccc5c(c4)OCO5)CC3)ccc2c1=O | . | . | . | . | 91.2 | .
COc1cc(C(=O)O/N=C2\C=CC(=O)C(C)=C2)cc(OC)c1OC | -9.9 | 0.0 | 62.4* | 1.4 | 101.4 | 10.3
C=CCSc1nc2ccccc2c2nc(-c3ccccc3)nn12 | -9.4 | 0.0 | 0.8 | -4.8 | 2.7* | -4.2
COc1ccc(OC)c(-c2oc3ccccc3c(=O)c2O)c1 | -5.1 | 1.0 | 2.0 | 3.4* | 103.8 | 11.4
CCN(CC)c1ccc(NC(=O)c2c(C)noc2C)cc1 | . | 3.0 | -2.9 | -0.1 | 101.8 | 11.7
Cc1ccccc1C(=O)Nc1sc2c(c1C(=O)O)CCC2 | 8.8 | 17.0 | -0.4 | 17.3* | 106.8 | 4.4
SMILES | PKD1 kinase inh | GRK2 aptamer HTS | HDAC3 inh | LANA-H2A inh | Pemphigus Ab inh | VLA-4 inh
COCCOc1ccc(C(F)(F)F)cc1NC(=O)COC(=O)Cc1c[nH]c2ccccc12 | . | 2.0 | 21.2 | -8.5 | 102.7 | 9.0
CCOC(=O)c1sc2nc(CC(C)C)c3c(c2c1N)CCC3 | 3.9 | 0.0 | -14.2 | -1.9 | -11.7* | -11.7
Cc1cccc(N2CC(C(=O)Nc3ccc(N4CCOCC4)cc3)CC2=O)c1C (centres undefined) | . | 0.0 | -0.4 | -1.8 | 91.9 | 23.9
COc1ccc(CCN2CC(C(=O)Nc3nnc(Cc4ccccc4)s3)CC2=O)cc1OC (centres undefined) | . | 0.0 | 1.5 | 10.8* | 97.8 | 6.9
O=C(COC(=O)CN1C(=O)NC2(CCCCC2)C1=O)Nc1cc(F)ccc1F | . | 8.0 | -10.4 | 10.3 | 111.4 | 15.7
CN(CC(=O)Nc1ccccc1Cl)C(=O)Cn1cnc2ccc(Cl)cc2c1=O | . | 5.0 | 0.3 | 0.2 | 106.4 | 5.8
Cc1cc(-c2csc(N)n2)c(C)n1C | -2.1 | 30.0 | 12.2 | -8.0 | 72.8* | -7.3
N#C/C(=C\c1ccc(N2CCOCC2)cc1)c1ccccc1 | -13.2 | 0.0 | 7.2 | -5.5 | -132.7* | -6.8
CCCn1c(SCC(=O)NC(=O)NC(C)(C)C)n[nH]c1=O | -4.1 | 3.0 | -1.1 | -4.8 | 100.6 | 7.2
COCCn1c(-c2ccc(-c3ccc([N+](=O)[O-])cc3Br)o2)nc2c1c(=O)[nH]c(=O)n2CC(C)C | -1.8 | 2.0 | 6.1 | -3.8 | 78.0* | -179.4
Cc1onc(-c2ccccc2)c1C(=O)Nc1nnc(C(C)(C)C)s1 | . | 1.0 | 6.9 | 10.4* | 99.0 | 1.8
Cc1ccc(C(=O)CSc2cc(C)[nH]c(=O)n2)cc1 | . | 1.0 | 34.3* | -0.2 | 120.4 | -7.2
O=C(CCSCc1ccc(Cl)cc1)NCc1cccnc1 | -3.8 | 0.0 | -0.6 | + | 126.6 | 10.4
CC1=C(C(=O)Nc2ccc(C)cc2C)C(c2ccc(C)o2)NC(=S)N1 (centres undefined) | -7.1 | 0.0 | 10.7 | 3.2 | . | -3.6
Cc1nc2ccc(CN(C)c3ccc(C(=O)N[C@@H](CCC(=O)O)C(=O)O)s3)cc2c(=O)[nH]1 | . | 53.0* | 4.1 | -3.7 | . | 52.0*
CCN(CC(=O)Nc1ccc(NC(C)=O)cc1)C(=O)C1CCN(C(=O)c2ccccc2C)CC1 | . | . | . | . | 107.5 | .
Cc1[nH]c2ccccc2c1C(=O)COC(=O)c1ccccc1O | . | 0.0 | 9.4 | -4.0 | 113.8 | 0.0
O=C(CCCCn1c(=O)[nH]c2ccccc2c1=O)N1CCN(c2cccc(C(F)(F)F)c2)CC1 | -6.7 | 3.0 | 9.9 | -0.8 | . | -7.7
Cc1ccc(C)c(S(=O)(=O)N2CCN(C(=O)CCC(=O)NCc3ccc(Cl)cc3Cl)CC2)c1 | . | . | . | . | 103.6 | .
Cc1cccc(NC(=O)COC(=O)C2C3CC4OC(=O)C2C4C3)c1C (centres undefined) | . | 0.0 | 1.7 | -13.8 | 57.0* | -10.3
CC(C)CNC(=O)c1cccc(NC(=O)c2ccco2)c1 | -6.3 | 0.0 | -6.2 | -4.8 | 101.7 | 5.5
CCOC(=O)N1CCN(C(=O)CNC2CCCCCCC2)CC1 | 4.2 | 2.0 | . | 1.9 | 100.2 | 1.7
CCOC(=O)CC(=O)CSc1ncnc2c1nnn2-c1ccc(F)cc1 | -7.8 | 0.0 | 61.5* | 0.0 | 107.0 | 17.2
Cc1ccc(CN(C)C2CCN(C)CC2)cc1 | . | 0.0 | 5.9 | -4.7 | 122.8 | -10.7
O=C(Cc1ccc(NC(=O)C2CCCN(C(=O)c3ccccc3)C2)cc1)Nc1ccc(C(=O)N2CCOCC2)cc1 (centres undefined) | . | . | . | . | 108.2 | .
O=C(COc1ccc(Cl)cc1Cl)N1CCN(c2ccccn2)CC1 | -3.2 | 1.0 | -3.0 | 1.4 | 103.4 | 8.5
